Consider 7 sequences from article PMC11006913.

What all share (experiment): PBM; 200 nM protein, PBS
Common to all, as to settings: dsDNA, one strand shown

Assay [1] deals with HOXB9 (Homo sapiens, UniProt P17482 171-250, T197M).
The target in assay [2] is HOXC9 (Homo sapiens, UniProt P31274 178-260, K195R).
The target in assay [3] is HOXC10 (Homo sapiens, UniProt Q9NYD6 254-340).
Assay [4] addresses HOXB9 (Homo sapiens, UniProt P17482 171-250).
Assay [5] concerns the target HOXC9 (Homo sapiens, UniProt P31274 178-260).
Assay [6] concerns the target HOXD13 (Homo sapiens, UniProt P35453 263-343, T313R).
Assay [7] concerns the target HOXC9 (Homo sapiens, UniProt P31274 178-260, R193K).
Assay [8] has as its target HOXD13 (Homo sapiens, UniProt P35453 263-343).
The target in assay [9] is HOXC10 (Homo sapiens, UniProt Q9NYD6 254-340, K271E).
Assay [10] deals with HOXD13 (Homo sapiens, UniProt P35453 263-343, T313A).
Assay [11] concerns the target HOXB9 (Homo sapiens, UniProt P17482 171-250, R186Q).
The target in assay [12] is HOXC9 (Homo sapiens, UniProt P31274 178-260, R222W).
For assay [13], the target named is MSX2 (Homo sapiens, UniProt P35548 130-214, R199I).
In assay [14] the target is MSX2 (Homo sapiens, UniProt P35548 130-214).
Assay [15] concerns the target PROP1 (Homo sapiens, UniProt O75360 56-141).
Assay [16] addresses PROP1 (Homo sapiens, UniProt O75360 56-141, R99H).
In assay [17] the target is PROP1 (Homo sapiens, UniProt O75360 56-141, F88S).
The target of assay [18] is MSX2 (Homo sapiens, UniProt P35548 130-214, F161Y).
For another assay, the target named is HOXA2 (Homo sapiens, UniProt O43364 129-215, R185K).
Sequence of HOXA2 (O43364 129-215 R185K): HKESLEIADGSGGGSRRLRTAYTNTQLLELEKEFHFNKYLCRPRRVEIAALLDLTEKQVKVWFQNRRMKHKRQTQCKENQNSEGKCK

Sequence of HOXD13 (Homo sapiens, UniProt P35453 263-343, T313A) (P35453 263-343 T313A): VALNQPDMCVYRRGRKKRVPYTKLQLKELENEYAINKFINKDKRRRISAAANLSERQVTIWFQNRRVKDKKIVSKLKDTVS
Sequence of HOXC10 (Homo sapiens, UniProt Q9NYD6 254-340, K271E) (Q9NYD6 254-340 K271E): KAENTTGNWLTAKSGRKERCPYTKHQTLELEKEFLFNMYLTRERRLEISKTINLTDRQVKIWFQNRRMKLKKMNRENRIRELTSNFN
Sequence of HOXC10 (Homo sapiens, UniProt Q9NYD6 254-340) (Q9NYD6 254-340): as the sequence (Q9NYD6 254-340 K271E) above, with E18K counted along it
Sequence of HOXC9 (Homo sapiens, UniProt P31274 178-260, R193K) (P31274 178-260 R193K): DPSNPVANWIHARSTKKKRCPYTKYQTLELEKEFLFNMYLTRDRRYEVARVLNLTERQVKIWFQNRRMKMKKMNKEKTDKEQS
Sequence of HOXC9 (Homo sapiens, UniProt P31274 178-260, K195R) (P31274 178-260 K195R): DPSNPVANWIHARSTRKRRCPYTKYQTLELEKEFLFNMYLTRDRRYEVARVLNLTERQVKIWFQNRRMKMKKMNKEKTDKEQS
Sequence of HOXB9 (Homo sapiens, UniProt P17482 171-250) (P17482 171-250): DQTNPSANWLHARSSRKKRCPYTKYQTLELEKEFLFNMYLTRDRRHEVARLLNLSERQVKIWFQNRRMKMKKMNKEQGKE
Sequence of HOXC9 (Homo sapiens, UniProt P31274 178-260, R222W) (P31274 178-260 R222W): as the sequence (P31274 178-260 R193K) above, with K16R, R45W counted along it
Sequence of HOXD13 (Homo sapiens, UniProt P35453 263-343, T313R) (P35453 263-343 T313R): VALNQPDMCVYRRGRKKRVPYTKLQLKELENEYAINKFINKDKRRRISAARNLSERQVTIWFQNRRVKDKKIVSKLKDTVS
Sequence of HOXD13 (Homo sapiens, UniProt P35453 263-343) (P35453 263-343): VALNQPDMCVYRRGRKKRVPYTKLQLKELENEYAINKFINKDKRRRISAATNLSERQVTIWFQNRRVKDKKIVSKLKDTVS
Sequence of HOXC9 (Homo sapiens, UniProt P31274 178-260) (P31274 178-260): as the sequence (P31274 178-260 R193K) above, with K16R counted along it
Sequence of HOXB9 (Homo sapiens, UniProt P17482 171-250, T197M) (P17482 171-250 T197M): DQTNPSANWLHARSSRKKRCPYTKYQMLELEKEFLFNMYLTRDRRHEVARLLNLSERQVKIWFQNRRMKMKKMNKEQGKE
Sequence of HOXB9 (Homo sapiens, UniProt P17482 171-250, R186Q) (P17482 171-250 R186Q): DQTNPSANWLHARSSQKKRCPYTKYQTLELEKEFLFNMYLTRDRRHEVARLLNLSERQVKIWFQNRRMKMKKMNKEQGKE
Sequence of PROP1 (Homo sapiens, UniProt O75360 56-141) (O75360 56-141): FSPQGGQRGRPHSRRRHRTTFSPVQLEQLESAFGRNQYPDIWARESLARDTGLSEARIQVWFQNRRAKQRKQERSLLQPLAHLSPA
Sequence of PROP1 (Homo sapiens, UniProt O75360 56-141, F88S) (O75360 56-141 F88S): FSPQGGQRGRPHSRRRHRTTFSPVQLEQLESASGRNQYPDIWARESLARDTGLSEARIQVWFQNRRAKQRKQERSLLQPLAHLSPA
Sequence of MSX2 (Homo sapiens, UniProt P35548 130-214) (P35548 130-214): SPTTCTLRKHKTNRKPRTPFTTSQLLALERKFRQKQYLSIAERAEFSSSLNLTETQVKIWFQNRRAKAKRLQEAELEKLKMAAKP
Sequence of PROP1 (Homo sapiens, UniProt O75360 56-141, R99H) (O75360 56-141 R99H): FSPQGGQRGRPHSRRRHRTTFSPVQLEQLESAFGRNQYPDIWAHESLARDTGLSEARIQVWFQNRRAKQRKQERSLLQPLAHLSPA
Sequence of MSX2 (Homo sapiens, UniProt P35548 130-214, R199I) (P35548 130-214 R199I): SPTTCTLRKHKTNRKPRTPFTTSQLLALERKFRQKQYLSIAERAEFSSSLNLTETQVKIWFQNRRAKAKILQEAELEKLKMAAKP
Sequence of MSX2 (Homo sapiens, UniProt P35548 130-214, F161Y) (P35548 130-214 F161Y): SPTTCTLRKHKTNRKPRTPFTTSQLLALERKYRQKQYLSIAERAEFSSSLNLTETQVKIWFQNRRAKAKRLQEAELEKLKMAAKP

In the case of ACCATAAA, the binding signal is 9.6 upbm affinity estimate (log intensity, higher = more binding, comparable within an allelic series) with HOXB9 [1]; 12.5 upbm affinity estimate (log intensity, higher = more binding, comparable within an allelic series) with HOXC9 [2]; 12.3 upbm affinity estimate (log intensity, higher = more binding, comparable within an allelic series) with HOXC10 [3]; 11.9 upbm affinity estimate (log intensity, higher = more binding, comparable within an allelic series) in the assay with HOXB9 [4]; 12.8 upbm affinity estimate (log intensity, higher = more binding, comparable within an allelic series) with HOXC9 [5]; 10.8 upbm affinity estimate (log intensity, higher = more binding, comparable within an allelic series) with HOXD13 [6]. Besides, the binding signal with HOXC9 [7] is 12.7 upbm affinity estimate (log intensity, higher = more binding, comparable within an allelic series); with HOXD13 [8], 12 upbm affinity estimate (log intensity, higher = more binding, comparable within an allelic series); with HOXC10 [9], 11.5 upbm affinity estimate (log intensity, higher = more binding, comparable within an allelic series); with HOXD13 [10], 11.7 upbm affinity estimate (log intensity, higher = more binding, comparable within an allelic series); with HOXB9 [11], 11.6 upbm affinity estimate (log intensity, higher = more binding, comparable within an allelic series); with HOXC9 [12] it was 10.9 upbm affinity estimate (log intensity, higher = more binding, comparable within an allelic series).

For the sequence CCGCCTGC, the binding signal with HOXB9 [1] was 8.29 upbm affinity estimate (log intensity, higher = more binding, comparable within an allelic series); with HOXC9 [2], 9.62 upbm affinity estimate (log intensity, higher = more binding, comparable within an allelic series); with HOXB9 [4] it was 8.24 upbm affinity estimate (log intensity, higher = more binding, comparable within an allelic series); in the assay with HOXC9 [5], 9.64 upbm affinity estimate (log intensity, higher = more binding, comparable within an allelic series); with MSX2 [13] it was 9.41 upbm affinity estimate (log intensity, higher = more binding, comparable within an allelic series); with HOXC9 [7], 9.49 upbm affinity estimate (log intensity, higher = more binding, comparable within an allelic series). The binding signal with MSX2 [14] was 9.55 upbm affinity estimate (log intensity, higher = more binding, comparable within an allelic series); with PROP1 [15], 6.72 upbm affinity estimate (log intensity, higher = more binding, comparable within an allelic series); with PROP1 [16], 6.65 upbm affinity estimate (log intensity, higher = more binding, comparable within an allelic series); in the assay with HOXB9 [11], 8.24 upbm affinity estimate (log intensity, higher = more binding, comparable within an allelic series); with HOXC9 [12], 9.72 upbm affinity estimate (log intensity, higher = more binding, comparable within an allelic series); with PROP1 [17], 6.62 upbm affinity estimate (log intensity, higher = more binding, comparable within an allelic series). In addition, in the assay with MSX2 [18], the binding signal is 9.55 upbm affinity estimate (log intensity, higher = more binding, comparable within an allelic series).

With ATCGTTAA, the binding signal with HOXB9 [1] was 9.99 upbm affinity estimate (log intensity, higher = more binding, comparable within an allelic series); in the assay with HOXC9 [2], 12.5 upbm affinity estimate (log intensity, higher = more binding, comparable within an allelic series); with HOXC10 [3], 12.4 upbm affinity estimate (log intensity, higher = more binding, comparable within an allelic series); in the assay with HOXC9 [5] it was 12.6 upbm affinity estimate (log intensity, higher = more binding, comparable within an allelic series); in the assay with HOXC9 [7], 12.5 upbm affinity estimate (log intensity, higher = more binding, comparable within an allelic series); with HOXA2 it was 13.1 upbm affinity estimate (log intensity, higher = more binding, comparable within an allelic series). The binding signal with HOXC10 [9] was 12.1 upbm affinity estimate (log intensity, higher = more binding, comparable within an allelic series); with HOXC9 [12], 10.7 upbm affinity estimate (log intensity, higher = more binding, comparable within an allelic series).

As for ACAATAAA, the binding signal with HOXB9 [1] was 9.83 upbm affinity estimate (log intensity, higher = more binding, comparable within an allelic series); with HOXC9 [2] it was 12.6 upbm affinity estimate (log intensity, higher = more binding, comparable within an allelic series); with HOXC10 [3], 12.3 upbm affinity estimate (log intensity, higher = more binding, comparable within an allelic series); with HOXB9 [4], 12 upbm affinity estimate (log intensity, higher = more binding, comparable within an allelic series); with HOXC9 [5], 12.9 upbm affinity estimate (log intensity, higher = more binding, comparable within an allelic series); in the assay with HOXD13 [6] it was 10.9 upbm affinity estimate (log intensity, higher = more binding, comparable within an allelic series). Moreover, the binding signal in the assay with HOXC9 [7] was 12.7 upbm affinity estimate (log intensity, higher = more binding, comparable within an allelic series); with HOXD13 [8], 12.1 upbm affinity estimate (log intensity, higher = more binding, comparable within an allelic series); in the assay with HOXC10 [9] it was 11.7 upbm affinity estimate (log intensity, higher = more binding, comparable within an allelic series); with HOXD13 [10], 11.8 upbm affinity estimate (log intensity, higher = more binding, comparable within an allelic series); in the assay with HOXB9 [11], 11.7 upbm affinity estimate (log intensity, higher = more binding, comparable within an allelic series); with HOXC9 [12] it was 11.1 upbm affinity estimate (log intensity, higher = more binding, comparable within an allelic series).

For the sequence GCTATAAA, the binding signal with HOXB9 [1] was 9.72 upbm affinity estimate (log intensity, higher = more binding, comparable within an allelic series); with HOXC9 [2] it was 12.7 upbm affinity estimate (log intensity, higher = more binding, comparable within an allelic series); with HOXC10 [3], 12.2 upbm affinity estimate (log intensity, higher = more binding, comparable within an allelic series); with HOXB9 [4] it was 12 upbm affinity estimate (log intensity, higher = more binding, comparable within an allelic series); in the assay with HOXC9 [5] it was 12.8 upbm affinity estimate (log intensity, higher = more binding, comparable within an allelic series); in the assay with HOXD13 [6], 10.9 upbm affinity estimate (log intensity, higher = more binding, comparable within an allelic series). Further, the binding signal in the assay with HOXC9 [7] is 12.7 upbm affinity estimate (log intensity, higher = more binding, comparable within an allelic series); in the assay with HOXD13 [8], 12 upbm affinity estimate (log intensity, higher = more binding, comparable within an allelic series); with HOXC10 [9] it was 11.4 upbm affinity estimate (log intensity, higher = more binding, comparable within an allelic series); with HOXD13 [10], 11.7 upbm affinity estimate (log intensity, higher = more binding, comparable within an allelic series); with HOXB9 [11], 11.7 upbm affinity estimate (log intensity, higher = more binding, comparable within an allelic series); with HOXC9 [12], 11 upbm affinity estimate (log intensity, higher = more binding, comparable within an allelic series).

For the sequence TCGTTAAA, the binding signal is 9.96 upbm affinity estimate (log intensity, higher = more binding, comparable within an allelic series) with HOXB9 [1]; 12.5 upbm affinity estimate (log intensity, higher = more binding, comparable within an allelic series) with HOXC9 [2]; 12.4 upbm affinity estimate (log intensity, higher = more binding, comparable within an allelic series) with HOXC10 [3]; 11.7 upbm affinity estimate (log intensity, higher = more binding, comparable within an allelic series) with HOXB9 [4]; 12.7 upbm affinity estimate (log intensity, higher = more binding, comparable within an allelic series) with HOXC9 [5]; 10.8 upbm affinity estimate (log intensity, higher = more binding, comparable within an allelic series) in the assay with HOXD13 [6]. Besides, the binding signal in the assay with HOXC9 [7] was 12.4 upbm affinity estimate (log intensity, higher = more binding, comparable within an allelic series); with HOXD13 [8], 12 upbm affinity estimate (log intensity, higher = more binding, comparable within an allelic series); with HOXC10 [9], 12.1 upbm affinity estimate (log intensity, higher = more binding, comparable within an allelic series); with HOXD13 [10] it was 11.7 upbm affinity estimate (log intensity, higher = more binding, comparable within an allelic series); with HOXB9 [11], 11.3 upbm affinity estimate (log intensity, higher = more binding, comparable within an allelic series); with HOXC9 [12] it was 10.9 upbm affinity estimate (log intensity, higher = more binding, comparable within an allelic series).

For the sequence ATCGTAAA, the binding signal with HOXB9 [1] is 9.78 upbm affinity estimate (log intensity, higher = more binding, comparable within an allelic series); with HOXC9 [2], 12.6 upbm affinity estimate (log intensity, higher = more binding, comparable within an allelic series); with HOXC10 [3], 12.7 upbm affinity estimate (log intensity, higher = more binding, comparable within an allelic series); with HOXB9 [4], 11.9 upbm affinity estimate (log intensity, higher = more binding, comparable within an allelic series); with HOXC9 [5] it was 12.9 upbm affinity estimate (log intensity, higher = more binding, comparable within an allelic series); with HOXD13 [6], 10.9 upbm affinity estimate (log intensity, higher = more binding, comparable within an allelic series). The binding signal with HOXC9 [7] was 12.6 upbm affinity estimate (log intensity, higher = more binding, comparable within an allelic series); with HOXD13 [8], 12.1 upbm affinity estimate (log intensity, higher = more binding, comparable within an allelic series); in the assay with HOXC10 [9], 12.1 upbm affinity estimate (log intensity, higher = more binding, comparable within an allelic series); with HOXD13 [10], 11.8 upbm affinity estimate (log intensity, higher = more binding, comparable within an allelic series); with HOXB9 [11] it was 11.4 upbm affinity estimate (log intensity, higher = more binding, comparable within an allelic series); with HOXC9 [12] it was 10.8 upbm affinity estimate (log intensity, higher = more binding, comparable within an allelic series).
